# Source: PubChem
# In the library only some 4.1% were active in any assay of this set; here they are far more common.
# ssDAF12 agonist: S. stercoralis DAF-12 nuclear receptor activators, primary screen, cell-based, luminescence, HEK293, GRIP1 co-expression, lit1-tk-luc | activation, % at 6.8 µM | AID 652126, 2013 | 370,000 tested, 1% active | HEK293 ssDAF-12/GRIP1 lit1-tk-luc reporter; % of 3 µM dafachronic acid response;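 active = activation above the mean over all tested compounds plus 3 SD, cut at about 0.9% in these data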;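 note: 0% = DMSO-only wells and 100% = 3 µM delta7-dafachronic acid wells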
# DAX1 inh-1: DAX1 (NR0B1) inhibitors, primary screen, cell-based, HEK293, Gal4-DAX1, luciferase luminescence; Nuclear receptor subfamily 0 group B member 1 (Homo sapiens), P51843; HEK293 Gal4-DAX1 luciferase reporter; inhibition, % at 6.75 µM; 340,000 tested, 0.99% active; AID 504766, 2011;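 active = inhibition above the mean over all tested compounds plus 3 SD, cut at about 4.2% in these data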;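 note: 0% = DAX1-transfected cells with DMSO and 100% = empty-vector control cells with DMSO; inhibition shows as a rise in luminescence from relieved DAX1 repression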
# Target sequence (P51843 207-470 limits assumed): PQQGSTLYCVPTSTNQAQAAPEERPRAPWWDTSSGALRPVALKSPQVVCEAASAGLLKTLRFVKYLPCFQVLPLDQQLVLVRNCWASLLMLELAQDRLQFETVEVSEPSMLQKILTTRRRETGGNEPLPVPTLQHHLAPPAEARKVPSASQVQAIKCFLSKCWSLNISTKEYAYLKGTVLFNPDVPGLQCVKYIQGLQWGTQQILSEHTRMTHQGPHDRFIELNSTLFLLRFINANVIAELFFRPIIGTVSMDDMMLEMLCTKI
# DAX1 inh-2: DAX1 (NR0B1) inhibitors on StAR promoter, primary screen, cell-based, luminescence, SF-1 (NR5A1), full-length DAX-1; AID 652010, 2013; HEK293T StAR-luciferase reporter, SF-1/DAX-1 repression relief; inhibition, % at 6.8 µM; 370,000 tested, 1.1% active;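 active = inhibition above the mean over all tested compounds plus 3 SD, cut at about 3.6% in these data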;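 note: 0% = DAX-1 cells with DMSO and 100% = cells lacking DAX-1 with DMSO; higher inhibition means more luminescence from relief of DAX-1 repression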
# hcDAF-12 act: H. contortus DAF-12 nuclear receptor activators, primary screen, cell-based, luminescence, HEK293, lit1-tk-luc reporter | HEK293 hcDAF-12 lit1-tk-luc reporter; 0% DMSO, 100% Δ7-dafachronic acid | activation, % at 6.8 µM | 370,000 tested, 1.4% active;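 active = activation above the mean of all tested compounds plus 3 SD, cut at about 5.5% in these data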;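 note: 100% = response to 3 µM Δ7-dafachronic acid high control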
# hgDAF-12 ag: H. glycines DAF-12 receptor agonists, primary screen, cell-based, luminescence, HEK293, GAL4 fusion, UAS-luciferase; HEK293 GAL4-hgDAF12 UAS-luciferase reporter, agonist luminescence; normalized to butyrate control; 370,000 tested, 1.8% active; activation, % at 6.8 µM; AID 687014, 2013;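 active = activation above a cutoff set at the mean of all screened compounds plus 3 SD, cut at about 10% in these data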;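 note: 0% = DMSO wells and 100% = sodium butyrate wells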
# LXRb hcDAF ctr: LXR agonists, Gal4 luciferase reporter, confirmation, counter-screen for hcDAF-12 agonist project, cell-based, luminescence, HEK293, H. contortus campaign | HEK293 Gal4-LXR tk-luc reporter, 24 h; normalized: DMSO 0%, positive control 100% | 3,400 tested, under 10 active | shares compounds with hcDAF-12 act | activation, % at 6.8 µM | AID 743027, 2013;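 active = mean percent activation of the reporter above a cutoff set as the average over tested compounds plus their standard deviation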
# hcDAF12 ag: H. contortus DAF-12 receptor agonists, confirmation, cell-based, luminescence, HEK293, lit1-tk-luc, triplicate. HEK293 hcDAF-12 lit1-tk-luc reporter; % of Δ7-dafachronic acid response. activation, % at 6.8 µM. AID 743032, 2013. 3,400 tested, 61% active. shares compounds with hcDAF-12 act;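 active = mean activation across triplicate tests above the threshold derived from the earlier primary screen, cut at about 5.5% in these data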;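 note: 0% = DMSO only wells and 100% = 3 µM Δ7-dafachronic acid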
# hgDAF12 ag: H. glycines DAF-12 receptor agonists, confirmation, cell-based, luminescence, HEK293, GAL4-LBD fusion | 3,300 tested, 80% active | activation, % at 6.8 µM | HEK293 GAL4-hgDAF12 luciferase reporter, agonist mode; percent of butyrate response | shares compounds with hgDAF-12 ag;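 active = mean activation over triplicate wells above the hit cutoff derived from the earlier primary screen, cut at about 11% in these data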;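 note: 0% = DMSO low control and 100% = 2 mM sodium butyrate high control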
# LXR ag 2: LXR agonists, Gal4 luciferase reporter, confirmation, counter-screen for hgDAF-12 agonist project, cell-based, luminescence, HEK293, H. glycines campaign. shares compounds with hgDAF-12 ag. 24 h. activation, % at 6.8 µM. 3,300 tested, under 10 active. AID 743051, 2013;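 active = mean activation of the triplicate above a set limit carried over from the primary screen, none filed active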
# * marks the source's active call; other numbers are inactive results; . = not tested or not shown; ! = repeats disagree.
SMILES,ssDAF12 agonist,DAX1 inh-1,DAX1 inh-2,hcDAF-12 act,hgDAF-12 ag,LXRb hcDAF ctr,hcDAF12 ag,hgDAF12 ag,LXR ag 2
CCN(CC)C(=O)CC[C@H]1CC[C@]2(CCCN(Cc3ccc(N(C)C)cc3)C2)O1,-1,.,0,-1,0,.,.,.,.
C/C(=N\Nc1ccc(C(=O)O)cc1)c1ccc(Cl)s1,1.1*,-1,3,8.2*,16*,1,11*,20*,1
COc1ccccc1C(=O)N1CCCC1(C#N)c1ccccc1 (configuration not stated),-1,1,0,0,0,.,.,.,.
O=C(Nc1ccccc1)Nc1cccc2cccnc12,1.8*,3,1,9.0*,15*,1,8.6*,17*,1
NS(=O)(=O)c1ccc(N=Nc2c(O)c(C(=O)O)cc3ccccc23)cc1,-1,0,-1,1,-3,.,.,.,.
COc1ccc(C(=O)Cn2c(=N)n(C)c3ccccc32)cc1,1.7*,4.5*,3,14*,18*,1,9.1*,19*,1
CCN(CC)C(=O)CS(=O)(=O)CC(=O)Nc1cc(OCCOC)c(Cl)cc1Cl,-2,-1,0,0,-5,.,.,.,.
FC(F)(F)c1cccc(CNC2CCN(Cc3ccccc3)CC2)c1,-1,3,1,0,-2,.,.,.,.
CC(NC(=O)CN(C)Cc1cccc(Cl)c1)c1ccccc1 (configuration not stated),0,0,0,-2,-3,.,.,.,.
O=C(Nc1ccc(Br)cc1)c1ccco1,-1,1,1,5,10,.,.,.,.
Cc1cc(N2CCOCC2)n2ncc(-c3ccccc3Cl)c2n1,0,4,3,6.9*,18*,1,7.0*,16*,1
COc1ccc(Cl)cc1-c1nc(N)nc(N(C)C)n1,-2,-1,0,-1,-2,.,.,.,.
O=[N+]([O-])c1cccnc1N/N=C/c1ccccc1O,0,-1,3.8*,9.2*,15*,1,4,10,1
Fc1ccccc1N1CCN(c2cnc3ccccc3n2)CC1,1,-1,3,6.6*,19*,1,5,17*,1
Cc1ccccc1C(=O)NC(CC(C)C)C(=O)OCc1cc(=O)n2cc(Br)ccc2n1 (configuration not stated),-1,2,3,4,14*,.,.,11*,0
O=C(COc1ccc2ccccc2c1)Nc1nccs1,0,-1,3.6*,6.7*,19*,2,7.2*,18*,1
COc1ccccc1-c1nc(C#N)c(NCCCn2ccnc2)o1,-2,2,0,-3,-1,.,.,.,.
Cc1nc2ccc(NC(=O)c3cc(F)cc(F)c3)cc2c(=O)[nH]1,-1,.,0,1,-1,.,.,.,.
COc1ccc(NC(=O)c2ccccc2NC(=O)C2CCCCC2C(=O)O)cc1 (configuration not stated),0,3,2,5,14*,.,.,3,0
Cc1cc(C(=O)COC(=O)c2ccco2)c(C)n1Cc1ccco1,-3,2,-1,-3,-8,.,.,.,.
O=C(COc1ccc(Cl)cc1Cl)Nc1cccnc1,0,2,3,3,15*,.,.,14*,1
O=C(N/N=C\c1c[nH]c2ccccc12)c1ccc(O)cc1,1.4*,2,0,9.7*,9,0,5,.,.
Fc1ccccc1OCCSc1nnnn1-c1ccccc1,0,3,3,8.1*,13*,1,7.7*,18*,1
Cc1nc(NC(=O)c2cc3ccccc3o2)sc1C,0,-1,2,10*,14*,2,8.1*,17*,1
O=C(NCc1ccccc1)c1cc(-c2cccc(O)c2)on1,0,0,2,0,18*,.,.,12*,0
SMILES,ssDAF12 agonist,DAX1 inh-1,DAX1 inh-2,hcDAF-12 act,hgDAF-12 ag,LXRb hcDAF ctr,hcDAF12 ag,hgDAF12 ag,LXR ag 2
Cc1cc(C(=O)Nc2ccc3ccccc3c2)c(C)o1,1.7*,2,3,8.5*,18*,2,11*,21*,1
Clc1ccc(-c2cc(-c3ccccc3)on2)cc1,0,0,1,2,8,.,.,.,.
COc1ccc(C(=O)O/N=C(\N)c2ccc(Cl)cc2)cc1,-1,2,0,-2,6,.,.,.,.
CC1=C(C(=O)c2ccccc2)C(c2ccc(OC(F)F)cc2)NC(=S)N1 (configuration not stated),-2,2,0,-2,-1,.,.,.,.
Cc1cc(C)c(C)c(S(=O)(=O)N2CCN(C(=O)c3cc(S(=O)(=O)N4CCOCC4)ccc3F)CC2)c1C,-2,-1,-3,0,0,.,.,.,.
O=C(NCCc1ccccc1)c1cccc(Br)c1,0,1,1,1,6,.,.,.,.
CCOc1ccc(N2CC(O)=C(c3ccccc3)C2=N)cc1,-1,0,1,0,-2,.,.,.,.
COc1ccc(Oc2c(Cl)cnn(CC(=O)C(c3ccccc3)c3ccccc3)c2=O)cc1,-1,.,1,3,1,.,.,.,.
O=C(CCCN1C(=O)/C(=C\c2cccs2)SC1=S)Nc1ccc(C(=O)O)cc1,-2,0,0,-2,2,.,.,.,.
C[C@H]1[C@@H](C(=O)N2CCCC2)Cc2nc3ccccc3nc2C[C@@H]1c1ccccc1,-1,.,1,4,3,.,.,.,.
